“And” between values parts separate entries of the source, which are not always exact repeats. Equal entries are not always repeated. More than one record can exist for a structure, and the calls need not agree. The source made the active and inactive calls. The calls were made as follows: active = hit-call score of the fitted dose curve at least 0.9, where 1 is the maximum; inactive = score below 0.9.
Key:
Settings in all cases: mRNA level, 48 h; actives raise or lower the signal
[1] = read-out: Cytochrome P450 2C19 (Homo sapiens) (UniProt P33261); assay: LTEA_HepaRG_CYP2C19: Life Technologies and Expression Analysis (LTEA) Assay for CYP2C19 using HepaRG (AID 2283482)
Outline: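 CYP2C19 transcript levels by qRT-PCR, normalized to three housekeeping genes, in HepaRG cells after 48 h chemical exposure. Eight-point half-log series topping at 100 uM, 0.5% DMSO vehicle. Increases and decreases both fitted against DMSO.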

CYP2C8 (gene 1558) = assay: LTEA_HepaRG_CYP2C8: Life Technologies and Expression Analysis (LTEA) Assay for CYP2C8 using HepaRG (AID 2283483)
Outline: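 HepaRG (human liver line), 48 h chemical exposure, 8-pt half-log series from 100 uM, 0.5% DMSO vehicle. Readout: CYP2C8 transcript by qRT-PCR, housekeeping-normalized. Bidirectional fit vs DMSO baseline.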

CYP2C9 (gene 1559) = assay: LTEA_HepaRG_CYP2C9: Life Technologies and Expression Analysis (LTEA) Assay for CYP2C9 using HepaRG (AID 2283484)
Outline: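 HepaRG, 48 h dosing, 8-pt half-log series, top 100 uM, 0.5% DMSO vehicle. Read-out: CYP2C9 transcript by TaqMan qRT-PCR, housekeeping-normalized (ACTB/GAPDH/POLR2A). Gain or loss fitted vs DMSO baseline.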

CYP2E1 (gene 1571) = assay: LTEA_HepaRG_CYP2E1: Life Technologies and Expression Analysis (LTEA) Assay for CYP2E1 using HepaRG (AID 2283485)
Outline: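 Readout is qRT-PCR of CYP2E1 mRNA, normalized to three housekeeping genes and fitted bidirectionally against 0.5% DMSO. HepaRG cells were dosed 48 h at eight concentrations, highest 100 uM with half-log dilutions.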

CYP4A11 (gene 1579) = assay: LTEA_HepaRG_CYP4A11: Life Technologies and Expression Analysis (LTEA) Assay for CYP4A11 using HepaRG (AID 2283486)
Outline: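 Readout is CYP4A11 transcript level by qRT-PCR, normalized to three housekeeping genes and fitted bidirectionally against 0.5% DMSO. Human HepaRG cells were treated 48 h, in duplicate, with an 8-point half-log series topping at 100 uM.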

[2] = read-out: Cytochrome P450 3A4 (Homo sapiens) (UniProt P08684); assay: LTEA_HepaRG_CYP3A4: Life Technologies and Expression Analysis (LTEA) Assay for CYP3A4 using HepaRG (AID 2283487)
Outline: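 Differentiated HepaRG cells in serum-free induction medium exposed in duplicate for 48 h to 8 half-log concentrations up to 100 uM in 0.5% DMSO. CYP3A4 mRNA measured by qRT-PCR normalized to ACTB, GAPDH and POLR2A; bidirectional fit versus DMSO.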

[3] = read-out: DNA damage-inducible transcript 3 (DDIT3), DDIT3 (gene 1649); assay: LTEA_HepaRG_DDIT3: Life Technologies and Expression Analysis (LTEA) Assay for DNA damage-inducible transcript 3 (DDIT3) using HepaRG (AID 2283488)
Outline: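 Cells are human HepaRG liver cells treated for 48 h with eight half-log concentrations up to 100 uM in 0.5% DMSO. Transcript levels come from qRT-PCR normalized to three housekeeping genes, with activity fitted in both directions relative to vehicle.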

[4] = read-out: Pro-epidermal growth factor (Homo sapiens) (UniProt P01133); assay: LTEA_HepaRG_EGF: Life Technologies and Expression Analysis (LTEA) Assay for Epidermal growth factor (EGF) using HepaRG (AID 2283489)
Outline: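 EGF transcript measured by Fluidigm TaqMan qRT-PCR with three housekeeping genes for normalization, 48 h after dosing HepaRG cultures in duplicate (top 100 uM, half-log steps, 0.5% DMSO vehicle). Gain or loss relative to DMSO fitted.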

[5] = read-out: Early growth response protein 1 (EGR1) transcription factor, EGR1 (gene 1958); assay: LTEA_HepaRG_EGR1: Life Technologies and Expression Analysis (LTEA) Assay for Early growth response protein 1 (EGR1) transcription factor using HepaRG (AID 2283490)
Outline: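 HepaRG, 48 h exposure, 8-pt half-log series from 100 uM, 0.5% DMSO vehicle; EGR1 transcript by TaqMan qRT-PCR (Fluidigm array), housekeeping-normalized; bidirectional fit relative to DMSO baseline.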

[6] = read-out: Ezrin (EZR), EZR (gene 7430); assay: LTEA_HepaRG_EZR: Life Technologies and Expression Analysis (LTEA) Assay for Ezrin (EZR) using HepaRG (AID 2283491)
Outline: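 Differentiated human HepaRG cells, 48 h after plating, were exposed in serum-free induction medium for 48 hours to eight half-log concentrations up to 100 uM in 0.5% DMSO. EZR mRNA was measured by TaqMan qRT-PCR, normalized to ACTB, GAPDH and POLR2A, and fitted bidirectionally against DMSO.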

[7] = read-out: Cytochrome P450 3A7 (Homo sapiens) (UniProt P24462); assay: LTEA_HepaRG_CYP3A7: Life Technologies and Expression Analysis (LTEA) Assay for CYP3A7 using HepaRG (AID 2283492)
Outline: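 CYP3A7 transcript measured by qRT-PCR (ACTB, GAPDH, POLR2A normalization) after 48 h chemical exposure of HepaRG cells in duplicate. Eight half-log concentrations, maximum 100 uM, 0.5% DMSO vehicle; bidirectional curve fitting against DMSO baseline.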

CYP3A5 (gene 1577) = assay: LTEA_HepaRG_CYP3A5: Life Technologies and Expression Analysis (LTEA) Assay for CYP3A5 using HepaRG (AID 2283493)
Outline: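 Human HepaRG hepatic cells receive 48 h chemical treatment at eight concentrations (half-log steps from 100 uM) in 0.5% DMSO. Expression of CYP3A5 is quantified by Fluidigm qRT-PCR and normalized to three reference genes.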

[8] = read-out: Fatty Acid-Binding Protein 1 (FABP1), FABP1 (gene 2168); assay: LTEA_HepaRG_FABP1: Life Technologies and Expression Analysis (LTEA) Assay for Fatty Acid-Binding Protein 1 (FABP1) using HepaRG (AID 2283494)
Outline: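 qRT-PCR readout of FABP1 transcript (normalized to three housekeeping genes) after 48 h chemical exposure of HepaRG cells; eight concentrations, half-log steps, max 100 uM, 0.5% DMSO vehicle; gain or loss fitted relative to DMSO baseline.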

[9] = read-out: Cytochrome P450 4A22 (Homo sapiens) (UniProt Q5TCH4); assay: LTEA_HepaRG_CYP4A22: Life Technologies and Expression Analysis (LTEA) Assay for Cytochrome P450 4A22 (CYP4A22) using HepaRG (AID 2283495)
Outline: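 Gene expression measured by qRT-PCR against three housekeeping genes (ACTB, GAPDH, POLR2A), with gain or loss fitted relative to 0.5% DMSO vehicle. HepaRG cultures received 48 h chemical treatment, top concentration 100 uM, half-log steps, duplicate wells.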

[10] = read-out: Cytochrome P450 7A1 (Homo sapiens) (UniProt P22680); assay: LTEA_HepaRG_CYP7A1: Life Technologies and Expression Analysis (LTEA) Assay for Cytochrome P450 7A1 (CYP7A1) using HepaRG (AID 2283496)
Outline: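 HepaRG, 48 h exposure, 8-pt half-log series from 100 uM, 0.5% DMSO vehicle, duplicates. Readout: TaqMan qRT-PCR mRNA vs three housekeeping genes; bidirectional curve fit against DMSO baseline.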

[11] = read-out: Glutathione S-Transferase (GSTA2), GSTA2 (gene 2939); assay: LTEA_HepaRG_GSTA2: Life Technologies and Expression Analysis (LTEA) Assay for Glutathione S-Transferase (GSTA2) using HepaRG (AID 2283497)
Outline: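 qRT-PCR readout of GSTA2 transcript, normalized to three housekeeping genes, fitted bidirectionally against 0.5% DMSO baseline. Differentiated HepaRG cells received compound for 48 h at 8 concentrations (top 100 uM, half-log steps).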

[12] = read-out: Glutamate-cysteine ligase catalytic (GCLC), GCLC (gene 2729); assay: LTEA_HepaRG_GCLC: Life Technologies and Expression Analysis (LTEA) Assay for Glutamate-cysteine ligase catalytic (GCLC) using HepaRG (AID 2283498)
Outline: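 HepaRG, 48 h exposure, 8-pt half-log series from 100 uM, 0.5% DMSO vehicle; TaqMan qRT-PCR for GCLC mRNA, housekeeping-normalized; bidirectional curve fit vs DMSO baseline.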

[13] = read-out: growth arrest and DNA damage 45 (GADD45G), GADD45G (gene 10912); assay: LTEA_HepaRG_GADD45G: Life Technologies and Expression Analysis (LTEA) Assay for growth arrest and DNA damage 45 (GADD45G) using HepaRG (AID 2283499)
Outline: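 GADD45G transcript level by qRT-PCR (housekeeping-normalized: ACTB, GAPDH, POLR2A) after 48 h chemical treatment of a single HepaRG lot in serum-free induction medium; eight-point half-log series up to 100 uM in 0.5% DMSO, duplicates, up- or down-regulation scored.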

[14] = read-out: Glutamate-cysteine ligase regulatory (GCLM), GCLM (gene 2730); assay: LTEA_HepaRG_GCLM: Life Technologies and Expression Analysis (LTEA) Assay for Glutamate-cysteine ligase regulatory (GCLM) using HepaRG (AID 2283500)
Outline: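 Endpoint is GCLM transcript level by qRT-PCR, normalized to three housekeeping genes, after 48 h chemical exposure of human HepaRG cells (0.5% DMSO vehicle, top 100 uM, half-log dilutions). Fitting was bidirectional relative to DMSO.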

[15] = read-out: Glutathione S-transferase M3 (GSTM3), GSTM3 (gene 2947); assay: LTEA_HepaRG_GSTM3: Life Technologies and Expression Analysis (LTEA) Assay for Glutathione S-transferase M3 (GSTM3) using HepaRG (AID 2283501)
Outline: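 GSTM3 transcript levels came from Fluidigm TaqMan qRT-PCR normalized to three housekeeping genes, fitted in both directions against DMSO. HepaRG cultures received chemicals for 48 h in serum-free induction medium (0.5% DMSO), 8 half-log concentrations up to 100 uM, duplicate.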

Measured: AC50

Chain of Cytochrome P450 3A7 (Homo sapiens) (P24462 whole entry, looked up): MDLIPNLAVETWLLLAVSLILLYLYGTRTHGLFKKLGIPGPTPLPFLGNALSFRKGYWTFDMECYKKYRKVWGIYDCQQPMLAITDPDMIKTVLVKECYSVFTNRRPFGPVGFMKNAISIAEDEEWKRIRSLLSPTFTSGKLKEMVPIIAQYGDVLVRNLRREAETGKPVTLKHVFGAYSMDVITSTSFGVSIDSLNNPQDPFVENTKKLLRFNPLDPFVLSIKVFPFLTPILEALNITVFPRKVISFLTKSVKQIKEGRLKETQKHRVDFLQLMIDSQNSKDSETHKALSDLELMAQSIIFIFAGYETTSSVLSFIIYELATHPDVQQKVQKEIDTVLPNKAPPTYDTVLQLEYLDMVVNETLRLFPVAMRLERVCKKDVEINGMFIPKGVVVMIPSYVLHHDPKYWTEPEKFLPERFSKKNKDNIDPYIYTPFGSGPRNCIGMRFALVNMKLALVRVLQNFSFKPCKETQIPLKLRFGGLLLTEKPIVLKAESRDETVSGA
Chain of Cytochrome P450 2C19 (Homo sapiens) (P33261 whole entry, looked up): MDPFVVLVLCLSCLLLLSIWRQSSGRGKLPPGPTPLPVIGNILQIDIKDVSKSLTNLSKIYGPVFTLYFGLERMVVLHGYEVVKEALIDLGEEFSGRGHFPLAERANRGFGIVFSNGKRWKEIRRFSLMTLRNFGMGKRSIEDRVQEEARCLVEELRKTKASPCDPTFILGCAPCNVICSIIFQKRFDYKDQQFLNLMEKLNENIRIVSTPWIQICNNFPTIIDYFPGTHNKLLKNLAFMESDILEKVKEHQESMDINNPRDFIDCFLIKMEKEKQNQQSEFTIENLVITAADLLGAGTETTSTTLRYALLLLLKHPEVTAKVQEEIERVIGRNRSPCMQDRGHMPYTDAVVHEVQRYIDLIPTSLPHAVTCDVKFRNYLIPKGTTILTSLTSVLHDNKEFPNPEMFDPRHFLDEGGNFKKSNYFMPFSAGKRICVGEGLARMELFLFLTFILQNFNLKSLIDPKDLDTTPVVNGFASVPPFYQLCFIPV
Chain of Cytochrome P450 3A4 (Homo sapiens) (P08684 whole entry, looked up): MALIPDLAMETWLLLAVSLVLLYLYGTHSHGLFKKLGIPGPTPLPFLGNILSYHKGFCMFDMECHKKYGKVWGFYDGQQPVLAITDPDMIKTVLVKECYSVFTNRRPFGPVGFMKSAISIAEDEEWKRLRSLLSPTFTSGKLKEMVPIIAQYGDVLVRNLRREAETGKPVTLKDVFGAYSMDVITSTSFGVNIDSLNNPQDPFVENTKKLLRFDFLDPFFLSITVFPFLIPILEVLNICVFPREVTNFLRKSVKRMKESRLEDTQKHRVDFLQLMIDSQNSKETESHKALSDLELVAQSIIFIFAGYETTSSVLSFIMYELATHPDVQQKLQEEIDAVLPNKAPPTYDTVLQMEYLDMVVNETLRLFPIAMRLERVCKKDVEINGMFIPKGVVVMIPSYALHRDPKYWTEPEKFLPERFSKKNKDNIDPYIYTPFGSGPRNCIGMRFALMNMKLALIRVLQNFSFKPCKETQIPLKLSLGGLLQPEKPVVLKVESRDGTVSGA

COC(=O)c1ccc(C(=O)OC)cc1
inactive: all assays above

CC/C(=C(\c1ccccc1)c1ccc(OCCN(C)C)cc1)c1ccccc1
active: CYP2E1 (gene 1571) 17 µM and 23.7 µM | CYP4A11 (gene 1579) 19.7 µM and 22.4 µM | [3] 64.7 µM and 72.2 µM | [5] 73.6 µM | [6] 81.4 µM and 50 µM | CYP3A5 (gene 1577) 86.7 µM | [8] 60 µM and 70.9 µM | [9] 14.5 µM and 20.7 µM | [11] 70.2 µM | [13] 90.5 µM | [14] 74 µM and 50 µM
inactive: [1] | CYP2C8 (gene 1558) | [2] | [4] | [5] | [7] | CYP3A5 (gene 1577) | [10] | [11] | [12] | [13] | [15]

O=C(c1ccc(OCCN2CCCCC2)cc1)c1c(-c2ccc(O)cc2)sc2cc(O)ccc12
active: CYP2C9 (gene 1559) 50 µM | CYP2E1 (gene 1571) 69.1 µM | [3] 83.3 µM | [5] 90.9 µM | [6] 50 µM | CYP3A5 (gene 1577) 41.4 µM | [8] 50 µM | [11] 69.1 µM
not listed: [1] | [2]
inactive: all other assays above

C#C[C@]1(O)CC[C@H]2[C@@H]3CCc4cc(O)ccc4[C@H]3CC[C@@]21C
active: [1] 50 µM | CYP2C8 (gene 1558) 50 µM
not listed: [14]
inactive: all other assays above

C[C@]12CC[C@@H]3c4ccc(O)cc4CC[C@H]3[C@@H]1CC[C@@H]2O
active: [1] 5.7 µM | CYP2C8 (gene 1558) 4.16 µM | CYP2E1 (gene 1571) 50 µM | CYP4A11 (gene 1579) 76.9 µM | [2] 4.95 µM | CYP3A5 (gene 1577) 50 µM | [8] 29 µM | [9] 50 µM
not listed: [7]
inactive: all other assays above

C=C(C)C(N)=O
inactive: all assays above

CCCCOCCOCCO
inactive: all assays above
